Results as given in article PMC5540273 (PLoS ONE, 2017).

Columns and labels:
Conditions in all cases: concentration: 1 μM, replicates: in singlicate; n = 1
YANK2 = test system: T1, YANK2
T1 construct: gene STK32B

YANK3 = test system: T2, YANK3
T2 construct: gene STK32C

YES = test system: T3, YES
T3 construct: gene YES1

YSK1 = test system: T4, YSK1
T4 construct: gene STK25

YSK4 = test system: T5, YSK4
T5 construct: gene MAP3K19

ZAK = test system: ZAK
ZAP70 = test system: ZAP70
p38-alpha = test system: T6, p38-alpha
T6 construct: gene MAPK14

p38-beta = test system: T7, p38-beta
T7 construct: gene MAPK11

p38-delta = test system: p38-delta
p38-gamma = test system: T8, p38-gamma
T8 construct: gene MAPK12
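Further: KINOMEscan kinase panel screen.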

Structure (SMILES)	%Inh (YANK2) [%]	%Inh (YANK3) [%]	%Inh (YES) [%]	%Inh (YSK1) [%]	%Inh (YSK4) [%]	%Inh (ZAK) [%]	%Inh (ZAP70) [%]	%Inh (p38-alpha) [%]	%Inh (p38-beta) [%]	%Inh (p38-delta) [%]	%Inh (p38-gamma) [%]
COc1ccc(Nc2nccc(N3CCC(NC(=O)C(C)c4ccc(Cl)cc4)C3)n2)cc1 (centres unmarked) [GSK1379735]	7	15	13	0	0	5	2	0	24	29	22
Nc1ncnc2occ(-c3ccc4c(c3)CCN4C(=O)Cc3cc(F)ccc3F)c12 [GSK2645446]	0	0	0	4	66	0	0	0	0	24	7
COc1ccc(CSc2nnc(-c3ccc4ncsc4c3)o2)cc1C(F)(F)F	11	0	0	11	70	0	11	0	10	0	0
Cc1ccccc1-c1cc(-c2c[nH]nc2-c2ccccn2)ccn1 [GW680061]	0	13	15	3	14	0	0	85	0	28	0
Cn1cncc1C(=O)NC1CCN(c2ccnc(Nc3ccc(F)cc3)n2)C1 (centres unmarked) [GSK1379717]	4	0	12	0	38	100	43	0	0	5	0
CC[C@@H]1CO[C@H](C(=O)Nc2ccccc2)CN1c1cc(-c2ccc3c(N)n[nH]c3c2)nc(NC)n1 [GSK2376236]	77	0	0	6	1	0	0	8	0	26	0
CSc1ccc(-c2nc3n(c2-c2ccncc2)CCC3)cc1 [SKF-105561]	6	0	7	0	7	3	0	51	7	0	30
O=C1NC(=O)C(c2ccc(Cl)cc2)=C1Nc1ccc(O)cc1 [SB-340867]	0	0	0	8	10	22	0	0	0	0	0
Fc1ccc(-c2nc3n(c2-c2ccncc2)CCS3)cc1 [GI98581]	5	21	0	0	5	4	0	98.4	14	14	0
CCCCc1nn2ncccc2c1-c1ccnc(NC2CC2)n1 [GW684374]	3	0	0	25	18	24	0	61	0	40	0
COC(=O)C(Cc1ccccc1)NC(=O)NC1CCN(c2ccnc(Nc3ccc(F)cc3)n2)C1 (centres unmarked) [GSK1379714]	0	7	0	0	82	5	7	0	0	0	12
CS(=O)(=O)Cc1ccc(Nc2nccc(-c3c(-c4cccc(NC(=O)C5CCCCC5)c4)nn4ncccc34)n2)cc1 [GSK350559]	13	3	36	0	16	15	22	2	6	0	43
Cc1c(Cn2c3ccccc3n3c(=O)cc(N4CCOCC4)nc23)cccc1C(F)(F)F [GSK2306394]	0	13	6	0	7	1	0	22	0	17	0
COC(=O)C(NC(=O)NC1CCN(c2ccnc(Nc3ccc(F)cc3)n2)C1)c1ccccc1 (centres unmarked) [GSK1379712]	0	0	0	14	32	0	4	12	0	37	23
COc1cccc(C2=C(Nc3cc(Cl)c(O)c(Cl)c3)C(=O)NC2=O)c1 [SB-390767]	0	4	19	0	30	0	0	0	0	39	0
CS(=O)(=O)CCNCc1nc(-c2ccc3ncnc(Nc4ccc(OCc5ccccc5)c(Cl)c4)c3c2)cs1.Cl [GW582764]	0	40	7	0	30	5	0	0	0	37	0
